The term AC50 denotes the concentration at which the activity in the assay is half-maximal.

Structures are written as SMILES. Values joined by “and” are separate entries in the source; they are usually repeats but may differ in a detail not shown here. Equal values may be shown once. Active and inactive are the calls of the source. The calls were made as follows: active = hit-call score of the fitted dose curve at least 0.9, where 1 is the maximum; inactive = score below 0.9.

Read-out in assay [1]: Tissue plasminogen activator (tPA), PLAT (gene 5327)
Put plainly: BSK_BE3C_tPA: BioMAP Diversity Plus: BE3C Assay for Tissue plasminogen activator (tPA) Biomarker Activity (AID 2283041).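 As to outcome: tPA level quantified by ELISA one day after compound addition.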 To be noted: primary human bronchial epithelial cells; actives raise or lower the signal. In a few lines: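 ELISA read-out of tPA on human primary bronchial epithelial cells, 24 h post-dosing; bidirectional fit vs DMSO negative control/baseline.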

Read-out in assay [2]: Interleukin-8 (IL8), CXCL8 (gene 3576)
Put plainly: BSK_CASM3C_IL8: BioMAP Diversity Plus: CASM3C Assay for Interleukin-8 (IL8) Biomarker Activity (AID 2283042).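 Also: IL-8 protein level quantified by ELISA.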 As to conditions: primary human coronary artery smooth muscle cells; actives raise or lower the signal.

Read-out in assay [3]: Human Leukocyte Antigen - DR isotype (HLADR), HLA-DRA (gene 3122)
Put plainly: BSK_CASM3C_HLADR: BioMAP Diversity Plus: CASM3C Assay for Human Leukocyte Antigen - DR isotype (HLADR) Biomarker Activity (AID 2283043).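 Also: cell-surface HLA-DR protein level quantified by ELISA.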 To be noted: primary human coronary artery smooth muscle cells; actives raise or lower the signal.

Read-out in assay [4]: Macrophage colony-stimulating factor (MCSF), CSF1 (gene 1435)
Kind of assay: BSK_CASM3C_MCSF: BioMAP Diversity Plus: CASM3C Assay for Macrophage colony-stimulating factor (MCSF) Biomarker Activity (AID 2283044).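 Also: M-CSF protein amount quantified by ELISA after 24 h exposure.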 To be noted: primary human coronary artery smooth muscle cells; actives raise or lower the signal.

Read-out in assay [5]: Low-density lipoprotein receptor (LDLR), LDLR (gene 3949)
Kind of assay: BSK_CASM3C_LDLR: BioMAP Diversity Plus: CASM3C Assay for Low-density lipoprotein receptor (LDLR) Biomarker Activity (AID 2283045).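 Also: LDLR protein level on the cell surface quantified by ELISA.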 As to conditions: primary human coronary artery smooth muscle cells; actives raise or lower the signal.

Read-out in assay [6]: Monocyte Chemoattractant Protein-1 (MCP1), CCL2 (gene 6347)
Put plainly: BSK_CASM3C_MCP1: BioMAP Diversity Plus: CASM3C Assay for Monocyte Chemoattractant Protein-1 (MCP1) Biomarker Activity (AID 2283046).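 Also: MCP-1 level quantified by ELISA 24 h after dosing.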 As to conditions: primary human coronary artery smooth muscle cells; actives raise or lower the signal.

A short description of assay [7]: BSK_CASM3C_Proliferation: Cell Proliferation Assessment in the BioMAP Diversity Plus: CASM3C Assay (AID 2283047).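 Also: sulforhodamine B total protein stain as relative cell number at 560 nm; sub-confluent cells exposed 48 h before staining; fitted both ways against DMSO so gain or loss of cell number.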 As to conditions: primary human coronary artery smooth muscle cells.
Read-out in assay [8]: Monokine induced gamma interferon (MIG), CXCL9 (gene 4283)
Put plainly: BSK_CASM3C_MIG: BioMAP Diversity Plus: CASM3C Assay for Monokine induced gamma interferon (MIG) Biomarker Activity (AID 2283048).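 Also: MIG protein level measured by ELISA.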 As to conditions: primary human coronary artery smooth muscle cells; actives raise or lower the signal.

Read-out in assay [9]: serum amyloid A (SAA), SAA1 (gene 6288)
Kind of assay: BSK_CASM3C_SAA: BioMAP Diversity Plus: CASM3C Assay for serum amyloid A (SAA) Biomarker Activity (AID 2283049).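 Also: SAA protein level quantified by ELISA.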 To be noted: primary human coronary artery smooth muscle cells; actives raise or lower the signal.

The nature of assay [10]: BSK_CASM3C_SRB: Viability Assessment in the BioMAP Diversity Plus: CASM3C Assay (AID 2283050).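 Also: total protein by SRB staining as cytotoxicity measure in parallel cultures; cells exposed to compound for 24 h.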 To be noted: primary human coronary artery smooth muscle cells.

As to `CC(C)[C@H](C(=O)O[C@H](C#N)c1cccc(Oc2ccccc2)c1)c1ccc(Cl)cc1`, the result in assay [1], in assay [2], in assay [3], in assay [4], in assay [5] and in [6] was inactive. Also, the result in assay [8], in [9] and in [10] was inactive. In assay [7], the concentration at half-maximal activity (AC50) was 9.47 µM (active).

Take `COc1ccc(C(=CC(=O)N2CCOCC2)c2ccc(Cl)cc2)cc1OC`: the outcome in assay [1], in assay [2], in assay [3], in assay [5], in assay [7] and in assay [8] was inactive. The result in assay [9] and in assay [10] was inactive. Further, the half-maximal activity concentration (AC50) in assay [4] is 2.5 µM (active); in [6], 6.65 µM (active).

On to `CCC(=O)Nc1ccc(Cl)c(Cl)c1`, for which the outcome in assay [1], in assay [2], in assay [3], in assay [4], in assay [5] and in [6] was inactive. Further, the outcome in assay [7], in [8] and in [10] was inactive.

For the compound `CCCOCC(=Nc1ccc(Cl)cc1C(F)(F)F)n1ccnc1`, the concentration at half-maximal activity (AC50) in assay [1] is 32.8 µM (active); in assay [6] it was 26 µM (active); in [7], 32.7 µM (active); in assay [8], 20 µM (active). The outcome in assay [2], in assay [3], in [4], in [5], in assay [9] and in assay [10] was inactive.

`COP(=O)(OC)SCn1c(=O)oc2cc(Cl)cnc21`: the outcome in assay [1], in assay [2], in [3], in assay [5] and in assay [9] was inactive. The concentration at half-maximal activity (AC50) in [4] was 9.42 µM (active); in assay [6], 20 µM (active); in assay [7], 21.5 µM (active); in [8], 38.8 µM (active); in assay [10] it was 24.7 µM (active).

Consider `Nc1c(Cl)cc([N+](=O)[O-])cc1Cl`, for which the result in [1], in assay [2], in assay [3], in [4], in [5] and in assay [6] was inactive. In addition, the outcome in assay [7], in [8], in assay [9] and in assay [10] was inactive.

With `N#CSCSC#N`, the result in [1] and in [5] was inactive. The AC50 is 16.1 µM (active) in assay [2]; 21.4 µM (active) in assay [3]; 16.1 µM (active) in assay [4]; 20.5 µM (active) in assay [6]; 2.16 µM (active) in assay [7]; 14.1 µM (active) in assay [8]. The AC50 was 30.2 µM (active) in assay [9] and 14.6 µM (active) in [10].

As to `CSc1nnc(C(C)(C)C)c(=O)n1N`, the result in assay [1], in assay [2], in [3], in assay [4], in assay [6] and in assay [7] was inactive. For the same compound, the outcome in assay [8], in [9] and in assay [10] was inactive. Moreover, the AC50 in assay [5] was 4.43 µM (active).

For `CSc1nc(NC(C)C)nc(NC(C)C)n1`, the result in [1], in assay [2], in assay [3], in assay [4], in [5] and in [6] was inactive. Moreover, the result in assay [7], in [8], in assay [9] and in assay [10] was inactive.

Regarding `CNC(=O)ON=C(SC)C(=O)N(C)C`, the outcome in [1], in assay [2], in [3], in assay [4], in assay [5] and in assay [6] was inactive. For the same compound, the result in [7], in assay [8], in assay [9] and in assay [10] was inactive.

Consider `CCCCN(CC)c1c([N+](=O)[O-])cc(C(F)(F)F)cc1[N+](=O)[O-]`, for which the outcome in assay [1], in [2], in assay [3], in assay [4], in assay [5] and in assay [6] was inactive. For the same compound, the result in assay [7], in assay [8], in assay [9] and in [10] was inactive.

As to `O=c1ccc(=O)[nH][nH]1`, the result in assay [1], in assay [2], in assay [3], in assay [4], in assay [5] and in assay [6] was inactive. Moreover, the outcome in assay [7], in assay [8], in assay [9] and in assay [10] was inactive.

Consider `S=C1NCCN1`, for which the outcome in assay [1], in assay [2], in [3], in assay [4], in assay [5] and in assay [6] was inactive. Further, the result in [7], in assay [8], in [9] and in assay [10] was inactive.

Take `CCC(CC)Nc1c([N+](=O)[O-])cc(C)c(C)c1[N+](=O)[O-]`: the outcome in [1], in [2], in assay [3], in assay [4], in [5] and in [6] was inactive. Further, the outcome in [8], in [9] and in [10] was inactive. In addition, the AC50 in [7] was 13.9 µM (active).

For `CCOC(=O)COc1cc(-c2nn(C)c(OC(F)F)c2Cl)c(F)cc1Cl`, the outcome in [1], in [2], in assay [3], in assay [4], in [5] and in [6] was inactive. The result in assay [7], in assay [8], in [9] and in assay [10] was inactive.

For the compound `CN(C)[C@@H]1C(=O)C(C(N)=O)=C(O)[C@@]2(O)C(=O)C3=C(O)c4c(O)cccc4[C@@](C)(O)[C@H]3[C@H](O)[C@@H]12`, the outcome in assay [1], in assay [2], in assay [3], in assay [4], in assay [5] and in assay [6] was inactive. Moreover, the outcome in assay [8], in assay [9] and in [10] was inactive. Besides, the AC50 in assay [7] was 28.7 µM (active) and 11 µM (active).

Take `CN(C)NC(=O)CCC(=O)O`: the outcome in [1], in [2], in [3], in assay [4], in [5] and in [6] was inactive. Also, the result in assay [7], in assay [8], in assay [9] and in assay [10] was inactive.

In the case of `CCCCOC(=O)[C@@H](C)Oc1ccc(Oc2ccc(C#N)cc2F)cc1`, the result in [1], in [2], in assay [3], in assay [4], in assay [5] and in assay [6] was inactive. The result in assay [7], in assay [8], in [9] and in assay [10] was inactive.

(Values after PubChem BioAssay (EPA / NIEHS).)
